In PubChem BioAssay (NCATS):
Records with an inconclusive call do not appear. The source made the active and inactive calls. The call rests on the fitted dose curve; in most records, active means well fitted inhibition curve with a large enough effect; inconclusive means small, poorly fitted or top-dose-only effect; inactive means flat fitted curve, though single readings scatter.

These compounds were tested against Lysine-specific demethylase 5B (Homo sapiens) (UniProt Q9UGL1) (assay: Optimization screen for KDM5B Histone Demethylases FDH coupled qHTS against the LOPAC library (AID 1347166; further: 0% is about no effect)). Details: KDM5B demethylation, FDH-coupled NADH fluorescence (FDH is formaldehyde dehydrogenase); at 57.5 µM (top of the series).
Lysine-specific demethylase 5B (Homo sapiens), sequence (Q9UGL1 whole entry, looked up): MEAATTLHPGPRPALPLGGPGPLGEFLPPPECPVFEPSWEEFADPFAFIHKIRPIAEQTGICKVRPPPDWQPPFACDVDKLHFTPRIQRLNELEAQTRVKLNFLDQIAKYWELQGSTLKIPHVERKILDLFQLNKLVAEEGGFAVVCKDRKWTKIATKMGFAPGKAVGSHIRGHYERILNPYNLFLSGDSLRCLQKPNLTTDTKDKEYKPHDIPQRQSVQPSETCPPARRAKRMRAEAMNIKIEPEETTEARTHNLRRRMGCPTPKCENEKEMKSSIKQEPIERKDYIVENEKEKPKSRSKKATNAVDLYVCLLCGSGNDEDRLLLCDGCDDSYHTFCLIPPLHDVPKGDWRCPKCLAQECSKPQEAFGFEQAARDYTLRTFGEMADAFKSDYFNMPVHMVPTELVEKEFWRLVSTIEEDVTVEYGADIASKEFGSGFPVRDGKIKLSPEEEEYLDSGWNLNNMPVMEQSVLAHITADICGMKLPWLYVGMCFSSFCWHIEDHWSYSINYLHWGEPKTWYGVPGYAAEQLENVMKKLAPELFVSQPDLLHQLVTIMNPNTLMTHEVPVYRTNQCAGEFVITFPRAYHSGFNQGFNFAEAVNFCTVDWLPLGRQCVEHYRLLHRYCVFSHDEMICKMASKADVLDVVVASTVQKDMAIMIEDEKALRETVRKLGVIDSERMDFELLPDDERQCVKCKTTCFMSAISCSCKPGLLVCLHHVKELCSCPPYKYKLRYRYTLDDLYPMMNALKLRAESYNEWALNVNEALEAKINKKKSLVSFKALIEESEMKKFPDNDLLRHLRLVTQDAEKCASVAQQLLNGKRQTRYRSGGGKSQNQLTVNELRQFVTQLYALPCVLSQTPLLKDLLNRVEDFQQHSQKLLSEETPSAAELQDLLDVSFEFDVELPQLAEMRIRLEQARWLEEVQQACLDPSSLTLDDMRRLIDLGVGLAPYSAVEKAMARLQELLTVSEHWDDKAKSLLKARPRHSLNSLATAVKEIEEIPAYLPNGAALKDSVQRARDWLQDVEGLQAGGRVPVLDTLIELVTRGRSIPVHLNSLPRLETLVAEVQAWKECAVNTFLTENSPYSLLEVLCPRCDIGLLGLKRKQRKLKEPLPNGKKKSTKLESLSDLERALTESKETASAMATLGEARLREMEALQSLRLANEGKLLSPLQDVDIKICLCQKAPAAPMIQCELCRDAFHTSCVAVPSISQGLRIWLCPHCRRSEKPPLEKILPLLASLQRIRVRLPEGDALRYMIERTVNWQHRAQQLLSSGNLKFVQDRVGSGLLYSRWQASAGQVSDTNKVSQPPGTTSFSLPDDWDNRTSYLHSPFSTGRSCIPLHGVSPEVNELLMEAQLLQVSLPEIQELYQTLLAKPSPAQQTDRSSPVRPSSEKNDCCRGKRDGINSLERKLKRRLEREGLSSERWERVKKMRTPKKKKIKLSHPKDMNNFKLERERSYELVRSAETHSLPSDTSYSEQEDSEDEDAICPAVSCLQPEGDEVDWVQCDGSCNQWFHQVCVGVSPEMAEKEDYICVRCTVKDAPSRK
Text: Assay Submitter (PI): Qin Yan, Ph.D. (Yale University) and Xiaodong Cheng, Ph.D. (MD Anderson)
This project was funded as part of the NCI NEXT Program and Chemical Biology Consortium (CBC)
The histone demethylases, KDM5A and KDM5B catalyze the demethylation of lysine 4 on histone H3 (H3K4me3/2). They
are overexpressed in a variety of cancers and have been implicated in cancer cell growth, metastasis, drug resistance, and tumor growth. KDM5A is amplified and overexpressed in breast and gastric cancer; and is translocated in leukemia. While KDM5B is highly expressed in human mammary tumors and breast cancer cell lines, but not in normal adult breast tissue. Moreover, knockdown of KDM5B leads to upregulation of tumor suppressor genes, including BRCA1. The goal of this project is to employ qHTS to identify selective small molecule inhibitors of KDM5A/B demethylase activity to better understand the role of KDM5 in cancer and to develop novel therapies.
We employed an FDH-coupled assay previously reported by Sakurai et al. to monitor in vitro KDM5 demethylase activity. Compounds showing dose response inhibition are re-acquired, validated, and tested for non-specific interference with the formaldehyde dehydrogenase (FDH) counterscreen. True inhibitors are validated using an AlphaLisa secondary screen, which employs an H3K4(me2-1)-specific antibody to monitor demethylation of a biotin-tagged H3K4(me3) peptide substrate. Inhibitors are profiled against KDM4A and KDM6A AlphaLisa counterscreens to determine level of demethylase specificity; and against the TruHits counterscreen to eliminate non-specific inhibitory activity on the AlphaLISA detection method. Selective inhibitors identified from the primary and secondary screening are tested in cells using immunofluorescence to monitor global H3K4 tri-methylation as a measure of KDM5A/B inhibition. This assay is run against the NCGC Lopac collection of about 1,200 compounds to evaluate its amenability to quantitative High Throughput Screening (qHTS) platform.
Early Translation Branch (ETB)
National Center for Advancing Translational Sciences (NCATS), Rockville, MD
National Institute of Health (NIH), Bethesda, Maryland
[1] Sakurai, M et al. A miniaturized screen for inhibitors of Jumonji histone demethylases. Mol Biosyst. 2010 Feb;6(2):357-64. doi: 10.1039/b912993f. Epub 2009 Oct 8.
1536-well Black, solid bottom, medium binding assay plate is purchased from Greiner Bio-one. The enzymes (KDM5B) and substrate (H3K4me3/2) are provided by the principal investigators. The buffer for this assay is composed of 50mM HEPES at pH 7.5 with 0.01% Tween-20.
FDH coupled qHTS protocol:
Three microliter enzyme mix (buffer + 200nM KDM5BDeltaAP final concentration) is dispensed into the assay plate using the BioRAPTR Flying Reagent Dispenser (FRD; Beckton-Dickenson). Compound (at various final concentration) and control solution is pin transferred to the assay plate using the Kalypsys 1536-pin tool apparatus. The assay plate is incubated for 10 min at room temperature followed by addition of 1uL substrate mix (buffer + 100uM ascorbic acid, 50uM ferrous ammonium sulfate, 12.5uM H3K4Me3, 25uM a-ketoglutarate, 0.25 mM NAD+, 0.25 U/mL formaldehyde dehydrogenase using the FRD yielding a total reaction volume of 4 uL. Initial fluorescence (Read1) is detected using the PerkinElmer ViewLux plate reader equipped with 340 nm excitation and 450 nm emission filters. The final fluorescence (Read2) signal is obtained after 30 min of room temperature incubation. Delta RFU is calculated (Read2 - Read1) and is used to generated dose response curves

| Compound | activity, negative = inhibition |
| --- | --- |
| N[C@H]1CONC1=O | -4.96% (inactive) |
| OCC1NCC(O)C(O)C1O (stereo not given) | -3.55% (inactive) |
| O=C(O)C1CCNCC1 | -5.33% (inactive) |
| COc1ccc2c(c1)CCC1C2CC[C@@]2(C)C1CC[C@@H]2NCCCCCCN1C(=O)C=CC1=O (stereo not given in full) | -20.3% (inactive) |
| CCCCC[C@H](CC(=O)NO)C(=O)N[C@H](C(=O)N1CCC[C@H]1CO)C(C)C | 9.91% (inactive) |
| CC(C)C[C@H](NC(=O)C1OC1C(=O)O)C(=O)NCCCCN=C(N)N (stereo not given in full) | 0.286% (inactive) |
| NCCCCN=C(N)N | -1.42% (inactive) |
| CCCCCCC/C=C\CCCCCCCCC(=O)O | -29.9% (inactive) |
| CC(/C=C/c1cccc(Oc2ccc(F)cc2)c1)N(O)C(N)=O (stereo not given) | -9.88% (inactive) |
| NCCCNCCCCNCCCN | -4.41% (inactive) |
| NOCC(=O)O | -4.09% (inactive) |
| COc1ccccc1N1CCN(CCCCN2C(=O)c3ccccc3C2=O)CC1 | -4.4% (inactive) |
| O=C1Cc2c([nH]c3ccc(Br)cc23)-c2ccccc2N1 | -26.8% (inactive) |
| COc1cc(N)c(Cl)cc1C(=O)OCCN1CCCCC1 | -18.2% (inactive) |
| N[C@@H](CS(=O)O)C(=O)O | -4.61% (inactive) |
| CC(C)[C@@H]1CC[C@@H](C)C[C@@H]1P(=O)(c1ccccc1)c1ccccc1 | -4.33% (inactive) |
| CSc1nc(N)c2ncn([C@@H]3O[C@H](COP(=O)(O)OP(=O)(O)O)C(O)[C@H]3O)c2n1 (stereo not given in full) | -13.8% (inactive) |
| CCCCCC(O)CCCC(=O)O (stereo not given) | -6.03% (inactive) |
| CN[C@H](CC(=O)O)C(=O)O | -14.8% (inactive) |
| COC(=O)C1=C(C)NC(C)=C([N+](=O)[O-])C1c1ccccc1C(F)(F)F (stereo not given) | -5.36% (inactive) |

| Compound | activity, negative = inhibition |
| --- | --- |
| c1ccc(C2CN3CCSC3=N2)cc1 (stereo not given) | -3.45% (inactive) |
| CC(=O)N[C@@H](Cc1c[nH]c2ccccc12)C(=O)OCc1cc(C(F)(F)F)cc(C(F)(F)F)c1 | -9.61% (inactive) |
| NC(=O)c1cc[n+](CC2=C(C(=O)O)N3C(=O)[C@@H](NC(=O)[C@@H](c4ccccc4)S(=O)(=O)[O-])[C@H]3SC2)cc1 | -15.3% (inactive) |
| CN1CCC2(CCN3CCc4c(oc5ccccc45)C3C2)N(C)C1=O (stereo not given) | -3.3% (inactive) |
| CCC1(O)CC2CN(CCc3c([nH]c4ccccc34)[C@@](C(=O)OC)(c3cc4c(cc3OC)N(C=O)C3[C@]45CCN4CC=C[C@@](CC)([C@@H](OC(C)=O)[C@]3(O)C(=O)OC)[C@H]45)C2)C1 (stereo not given in full) | -9.11% (inactive) |
| CC(=O)O[C@H]1Cc2ccccc2N(C(N)=O)c2ccccc21 | -5.85% (inactive) |
| O=C(O)c1cccnc1C(=O)O | 6.25% (inactive) |
| C=C1C(=O)O[C@@H]2[C@H]3O[C@]3(C)CCC=C(C)CC[C@@H]12 | -8.83% (inactive) |
| Cc1ccc([N+](=O)[O-])cc1S(=O)(=O)N(C)C | -0.674% (inactive) |
| COc1cc(C(O)C(=O)O)ccc1O (stereo not given) | -6.83% (inactive) |
| CC(=O)C(C)=O | -10.5% (inactive) |
| CCCCCCCCCCCCCCSCC(=O)O | -24.4% (inactive) |
| N[C@@H](CCCC(=O)O)C(=O)O | -3.82% (inactive) |
| CC#CCOC(=O)c1c(C)nc2sc3c(c2c1N)CCC(O)C3 (stereo not given) | -10.9% (inactive) |
| NC1CCN(O)C1=O (stereo not given) | -8.73% (inactive) |
| N=C(N)c1ccccc1 | -3.44% (inactive) |
| NC(N)=N[C@@H](CCC(=O)O)C(=O)O | -1.71% (inactive) |
| CC1CCN=C(N)S1 (stereo not given) | -2.36% (inactive) |
| CC(=O)SC1CC2=CC(=O)CC[C@]2(C)C2CC[C@@]3(C)C(CC[C@@]34CCC(=O)O4)C12 (stereo not given in full) | 0.621% (inactive) |
| O=c1[nH]c(=S)[nH]c(-c2ccccc2)c1Cc1c(O)ccc2ccccc12 | -27.4% (inactive) |
